Bioassay records from PubChem.
An excerpt weighted towards active compounds, which were near 0.78% of everything screened.
RECQ1 inh: inhibitors of human RECQ1 DNA helicase | RECQ1 DNA unwinding, red fluorescence kinetic read | P46063 | AID 2549 | hit rate 0.54% among 240,000 | Potency, µM (doses to about 57.3 µM), most hits filed as inhibitors; note: nearly all actives have a fitted effect of over 30% in size
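RECQ1T1 50 nM; forked duplex (20 bp + 30-nt ss tails) 200 nM, ATP 2 mM final; pH 8.0, 2 mM MgCl2, 2.5 ug/ml poly(dI-dC); 15 min compound preincubation; discontinuous kinetic read over 2 h at RT.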
L3MBTL1 inh: blocks human L3MBTL1; Q9Y468; AlphaScreen L3MBTL1–H3K9me1 peptide binding; hit rate 0.66% among 230,000; Potency, µM (top dose mostly 57.1 µM), actives largely listed as inhibitors; AID 485360; note: nearly all actives have a fitted effect of over 60% in size
Target sequence (Q9Y468 whole entry, looked up): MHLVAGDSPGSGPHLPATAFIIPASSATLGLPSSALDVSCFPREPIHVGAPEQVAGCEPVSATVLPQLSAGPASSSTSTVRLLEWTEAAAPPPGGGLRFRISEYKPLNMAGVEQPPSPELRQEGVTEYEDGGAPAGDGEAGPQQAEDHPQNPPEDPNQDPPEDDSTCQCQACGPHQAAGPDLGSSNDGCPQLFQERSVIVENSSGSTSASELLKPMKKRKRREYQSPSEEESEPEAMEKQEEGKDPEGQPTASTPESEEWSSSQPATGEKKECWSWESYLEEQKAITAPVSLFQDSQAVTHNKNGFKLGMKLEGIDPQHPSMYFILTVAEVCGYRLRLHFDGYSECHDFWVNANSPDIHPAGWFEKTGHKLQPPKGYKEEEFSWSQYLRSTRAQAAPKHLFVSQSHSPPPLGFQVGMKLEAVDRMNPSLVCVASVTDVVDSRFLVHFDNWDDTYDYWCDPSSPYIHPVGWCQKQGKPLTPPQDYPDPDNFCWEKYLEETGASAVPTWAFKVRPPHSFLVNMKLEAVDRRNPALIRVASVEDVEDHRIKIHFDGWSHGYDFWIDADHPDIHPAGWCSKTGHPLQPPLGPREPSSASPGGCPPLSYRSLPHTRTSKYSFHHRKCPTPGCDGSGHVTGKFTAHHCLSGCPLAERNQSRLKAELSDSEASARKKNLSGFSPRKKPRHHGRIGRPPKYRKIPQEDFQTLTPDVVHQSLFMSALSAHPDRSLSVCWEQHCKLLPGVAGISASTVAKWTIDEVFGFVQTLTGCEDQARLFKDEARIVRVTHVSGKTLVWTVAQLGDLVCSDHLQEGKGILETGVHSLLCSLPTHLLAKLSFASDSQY
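Read-out is AlphaScreen signal from streptavidin donor and nickel chelate acceptor beads (10 ug/mL final each) bridging L3MBTL1 (50 nM) and biotinylated K9-monomethylated H3(1-15) peptide (75 nM), after 30 min compound exposure at room temperature.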
APEX1 inh: APE1 (human) endonuclease inhibition; P27695; recombinant APE1, TAMRA/BHQ-2 abasic DNA cleavage fluorescence; Potency, µM (top dose mostly 65.8 µM), actives largely listed as inhibitors; hit rate 0.35% among 350,000; note: nearly all actives have a fitted effect of over 55% in size
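APE1 at 0.75 nM final was preincubated with compound 15 min at room temperature, then 50 nM double-stranded THF abasic-site substrate (5'-TAMRA/3'-BHQ-2) was added. Fluorescence (ex 525/em 598 nm) was read kinetically; third-minus-first read gave activity.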
BLM inh: inhibitors of human Bloom syndrome helicase BLM; P54132; recombinant BLM DNA unwinding, fluorescence dequenching; Potency, µM (highest dose often 56.1 µM), usual class: inhibitors; hit rate 0.2% among 350,000; note: nearly all actives have a fitted effect of over 35% in size
A number is an active result; 0 = inactive; ? = inconclusive; - = no result given; ! = a repeat was not active; [ ] = dose if it differs, or a comment. Calls come from the whole dose curve; as a rule, active = well fitted curve in the direction sought with a large enough effect; inconclusive = small, poorly fitted or top-dose-only effect, or another doubt; inactive = no such curve, though single readings can be large; an effect the other way counts as inactive or inconclusive.

SMILES	RECQ1 inh	L3MBTL1 inh	APEX1 inh	BLM inh
CC1(C)CC2CC(C)(CN2C(=O)COC(=O)c2ccc(O)cc2O)C1 (configuration not stated)	-	0	10.6µM	-
O=C1OC2(c3cc(I)c(O)c(I)c3Oc3c2cc(I)c(O)c3I)c2c(Cl)c(Cl)c(Cl)c(Cl)c21	10µM	-	12.6µM	12.6µM
CCC1=NN(C(=O)c2cccc(Br)c2)C(O)(c2ccc(Br)cc2)C1 (configuration not stated)	0	28.2µM	0	0
O=C(COC(=O)c1ccc([N+](=O)[O-])s1)NNC(=O)c1ccccc1	-	0	0	-
CCOC(=O)CCCCC(=O)c1[nH]c(=O)[nH]c1CSc1nc(C)cc(=O)[nH]1	0	7.94µM	0	0
CCNc1nc(NCC)n2c(SCC(=O)Nc3ccccc3)nnc2n1	0	0	0	0
O=S(=O)(O)c1ccc2c(N=Nc3ccc(S(=O)(=O)O)c4ccccc34)c(O)c(S(=O)(=O)O)cc2c1	-	-	-	0
O=C(O)c1cc(O)c2c(c1)[C@H]([C@H]1c3cc(C(=O)O)cc(O)c3C(=O)c3c(O[C@@H]4O[C@H](CO)[C@@H](O)[C@H](O)[C@H]4O)cccc31)c1cccc(O[C@@H]3O[C@H](CO)[C@@H](O)[C@H](O)[C@H]3O)c1C2=O	-	-	0.398µM	-
COc1ccc(-c2nn(-c3ccccc3)cc2/C=N/NC(=O)c2ccc(Br)o2)cc1	?	35.5µM	0	0
O=C(N/N=C/c1cn(Cc2cccc(F)c2)c2ccccc12)c1cc(O)cc(O)c1	-	-	1.5µM	0
COc1cccc(CNc2ccc(N3CCCCC3)cc2)c1OC	0	20µM	0	0
O=C(c1ccccc1)c1ccccn1	0	-	0	0
CCCCn1c(C)cc2c(c1=O)C1O[C@](c3ccc(OC)cc3)(Cc3cc(OC)c(OC)cc31)O2	-	-	4.33µM	0[12.4 µM]
COc1cc(/C=N/NC(=O)COc2c(C)cc([N+](=O)[O-])cc2C)ccc1OC(=O)c1ccccc1	28.2µM	0	0	0
CCOc1ccc(NC(=O)c2cc(S(=O)(=O)NC3CCCC3)ccc2F)cc1	-	-	-	0
CCN(c1ccccc1)S(=O)(=O)c1ccc(NC(=O)c2nc(SC)ncc2Cl)cc1	-	-	-	0
COC1=C(Nc2ccc(OC)cc2)C(=O)c2ccccc2C1=O	0	28.2µM	0	0
CC(=O)C1=C(c2ccccc2)NC(=O)NC1c1ccc(O)c(O)c1 (configuration not stated)	0	?	39.8µM	0
Cc1ccc(C(=O)OCC(=O)c2ccc(CC(=O)N3CCOCC3)s2)cc1C	-	?	0	-
CC(=O)c1cccc(NC(=O)C2C(c3ccccc3)C2(Cl)Cl)c1 (configuration not stated)	0	0[11.4 µM]	0	0
CCc1ccc(OCC(=O)N/N=C\c2ccco2)c([N+](=O)[O-])c1	0	35.5µM	?	0
COc1ccc(CNc2nc(-c3ccc(C(=O)N(C)C)cc3)nc3ccccc23)c(OC)c1	0	-	0	0
CC(=O)C1=C(c2ccccc2)NC(=S)NC1c1ccc(O)c(O)c1 (configuration not stated)	?	?	12.6µM	0
O=C1N[C@@H]2[C@H](CCCCC(=O)Oc3ccc([N+](=O)[O-])cc3)SC[C@H]2N1	0	-	0	0
O=C1CC(c2ccc(Cl)cc2)Sc2nc(-c3ccc(F)cc3)nn21 (configuration not stated)	-	-	-	0
SMILES	RECQ1 inh	L3MBTL1 inh	APEX1 inh	BLM inh
c1ccc(-c2ccccc2OCCCN2CCCCCC2)cc1	0	0	0	0
CC(C)(C)n1ncc2c(=O)n(Cc3cccc(-c4cccs4)c3)cnc21	-	-	0	-
CCOC(=O)c1sc(N=NC2=C(O)CCCC2=O)c(C(=O)OCC)c1C	0	3.55µM	?	?
CCC(C)C(NC(=O)C(Cc1ccc(O)cc1)NC(=O)C(N)C(C)C)C(=O)NC(Cc1cnc[nH]1)C(=O)N1CCCC1C(=O)NC(Cc1ccccc1)C(=O)O (configuration not stated)	0	-	?	0
CCC1(c2ccc(O)cc2)NC(=O)N(C)C1=O (configuration not stated)	0	-	?	0
Cc1cc(Cl)ccc1NC(=O)CN1C(=O)COc2ccc(S(=O)(=O)Nc3ccccc3)cc21	-	-	-	0
COc1ccc(/C=C/C(=O)CC(=O)/C=C/c2cccc(O)c2OC)cc1O	0	-	?	0
COc1cc(N=Nc2cccc(S(N)(=O)=O)c2)c2ccccc2c1N	0	0	?	3.98µM
Cc1nc(C)c(C(=O)Nc2nc3c(C)cccc3s2)o1	0	20µM	?	0
Cc1cc(C(=O)O)ccc1N/C=C1\CCCC(C)C1=O (configuration not stated)	0	-	0	0
Cc1ccc(CNc2ccc(N3CCN(C(=O)OC(C)(C)C)CC3=O)cc2)cc1	-	-	0	-
CC(C)CCC(C(=O)O)C(C)CC(=O)NNC(=O)c1ccco1 (configuration not stated)	0	28.2µM!	0	0
Cn1cc(/C=C2\SC(=S)N(NC(=O)c3ccccc3)C2=O)c2ccccc21	31.6µM	0	0	0
CCOC(=O)CCCCC(=O)c1[nH]c(=O)[nH]c1CSc1nc2ccccc2[nH]1	0	12.6µM	?	0
Clc1ccccc1-c1nnc2sc(-c3ccco3)nn12	0	0	0	0
CCC(=O)Nc1ccc(NC(=S)NC(=O)/C=C/c2ccco2)cc1	-	0[2.29 µM]	0	0
Cn1c2c(c(=O)n(C)c1=O)C(c1ccccc1Cl)CC(=O)N2 (configuration not stated)	0	-	0	0
O=Nc1c(O)[nH]c2c(Cl)c(Cl)ccc12	?	-	0	0
COc1ccc2ccc3c(c2c1)N=CC1(O3)N(C)c2ccccc2C1(C)C (configuration not stated)	?	31.6µM	0	0
COc1ccc([C@@H]2CC(=O)c3c(O)cc(O[C@@H]4O[C@H](CO)[C@@H](O)[C@H](O)[C@H]4OC4O[C@@H](C)[C@H](O)[C@@H](O)[C@H]4O)cc3O2)cc1O (some centres not stated)	0	-	0	0
CO[C@H]1C[C@H](O[C@H]2[C@H](C)[C@@H](O[C@@H]3O[C@H](C)C[C@H](N(C)C)[C@H]3O)[C@@H](C)C[C@]3(CO3)C(=O)[C@H](C)[C@@H](O)[C@@H](C)[C@@H](C)OC(=O)[C@@H]2C)O[C@@H](C)[C@@H]1O	-	-	0	-
Cc1cc(C(=O)COc2cccc3cccnc23)c(C)n1C	0	11.2µM	0	0
C/C(=N\NC(=O)c1cc(C)nc2ccccc12)c1ccccn1	-	28.2µM	0	-
CCOC(=O)[C@]1(C(NC(=O)OC)c2cccc(C)c2)CCCC1=O (some centres not stated)	0[11.5 µM]	-	0[12.4 µM]	0[12.4 µM]
CCOC(=O)c1[nH]c(C)c(CCC(=O)NCc2ccc(N(C)C)cc2)c1C	-	-	-	0
CC1CCC(C(=O)NC(C(=O)OCC(=O)c2ccccc2)C(C)C)CC1 (configuration not stated)	-	-	-	0
COc1ccc(CNC(=O)c2cc3c(=O)n4ccccc4nc3n(Cc3cccnc3)c2=N)cc1	14.1µM	-	0	0
